# aSyn 5UTR act = Activators via SNCA 5'UTR binding, MLPCN; alpha-synuclein 5'UTR reporter, activators screen; activity score, % (tested at 7.5 µM), hits read low; 300,000 compounds, 7.1% hits; in the data active = activity score below about -60%
# Starred values were filed as active, the others as inactive. Not all results are given here.
SMILES,aSyn 5UTR act
O=C(c1cc2c(s1)-c1ccccc1OC2)N1CCC2(CC1)OCCO2,-129*
C[C@@H]1O[C@@H](O[C@H]2C[C@@H](O)[C@]3(CO)[C@H]4[C@H](O)C[C@]5(C)[C@@H](C6COC(=O)C6)CC[C@]5(O)[C@@H]4CC[C@]3(O)C2)[C@H](O)[C@H](O)[C@H]1O (some centres undefined),115
C/C=C(\C)C(=O)N[C@@H](c1ccccc1)[C@@H](O)C(=O)O[C@H]1C[C@@]2(O)[C@@H](OC(=O)c3ccccc3)C3[C@](C)(C(=O)[C@H](O)C(=C1C)C2(C)C)[C@@H](O)C[C@H]1OC[C@@]31OC(C)=O (some centres undefined),98
CCn1c(C)c(C(=O)Nc2ccc(OC)cc2)c2cc(OC)ccc21,-86*
[O-]c1ccccc1-[n+]1c(-c2ccccc2)cc(-c2ccccc2)cc1-c1ccccc1,61
Clc1ccccc1Nc1ncnc(-n2cccc2)n1,-160*
Cc1ccc(CN2C3CCCC2CC(NC(=O)Nc2cccc(F)c2)C3)cc1 (centres undefined),-99*
CC(=O)OC1CC[C@]2(C#N)[C@H]3CC[C@]4(C)[C@H](C5C=CC(=O)O5)CCC4(O)C3CCC2(O)C1 (some centres undefined),85
CCCCc1nc2ccccc2c(=O)n1-c1ccccc1[N+](=O)[O-],-73*
CNc1ccc2oc(C[C@H]3O[C@@]4(CC[C@H]3C)O[C@H]([C@H](C)C(=O)c3ccc[nH]3)[C@H](C)C[C@H]4C)nc2c1C(=O)O,117
Cc1nc2ccccc2c(=O)n1-c1ccc(Cl)c(Cl)c1,-138*
CCN1/C(=C\C=C\C2=[N+](CC)c3ccccc3C2(C)C)C(C)(C)c2ccccc21,104
Cc1cc(NC(=O)CCl)no1,-99*
CC1Oc2cc3c(-c4c(O)cc(O)c5c(O)c6c(cc45)OC(C)C(C)C6=O)c(O)cc(O)c3c(O)c2C(=O)C1C (centres undefined),87
CN(C)c1ccc(C(=O)c2ccc(N(C)C)cc2)cc1,-108*
C=CCN=C(SCC(=O)c1ccc(Cl)cc1)c1c(O)n(C)c(=O)n(C)c1=O,-71*
CCCCCCOC(=O)c1ccccc1N,-136*
CC12CC[C@H]3[C@@H](CCC4(O)C[C@H](O)CCC34/C=N/NC(=O)c3ccccc3O)C1(O)CCC2C1=CC(=O)OC1 (some centres undefined),77
CC(C)c1ccc(N2C(=O)NC(=O)/C(=C\C=C\c3ccco3)C2=O)cc1,-70*
CCOC(=O)C(O)(c1ccc(NC(=O)NC2CCCCC2)cc1)C(F)(F)F (centres undefined),-83*
O=C(c1ccccc1)c1ccc(N=Nc2c(O)[nH]c(=O)[nH]c2=O)cc1,-74*
CC[C@@]1(O)C(=O)OCc2c1cc1n(c2=O)Cc2cc3c(NC(=O)CN)cccc3nc2-1,71
Cc1cc(C(=O)CS(=O)(=O)c2ccc(F)cc2)cc(C)c1OC(=O)N(C)C,-135*
Cc1ccc(-c2nc(N(C)C3CCN(C)CC3)c3ccccc3n2)cc1,-93*
COc1cccc(OC)c1C1=NCC(=O)Nc2c1oc1ccc(Br)cc21,59
SMILES,aSyn 5UTR act
O=C(CSc1ccccc1)N1CCC2(CC1)OCCO2,-92*
CC(C)(C)c1ccc(CSc2cnn(C(C)(C)C)c(=O)c2Cl)cc1,101
O=C(Nc1ccc2c(c1)OCO2)c1cn(Cc2ccc(F)cc2)nn1,-76*
C[N+]1=C(/C=C/Nc2ccccc2)C(C)(C)c2ccccc21,-93*
O=C(NC1CCCCC1)Oc1cc2oc(=O)sc2cc1Cl,-62*
CNC(=O)Oc1cccc(-c2cn3cc(Cl)ccc3n2)c1,61
COC(=O)C1=C(c2cc3ccccc3o2)C[C@@H]2CC[C@H]1N2C(=O)N1CCCCC1,66
COC(=O)c1nc(-c2ccc3c(n2)C(=O)C(N)=C(OC)C3=O)c(N)c(-c2ccc(OC)c(OC)c2O)c1C,97
CC[n+]1c(/C=C/C=C/c2ccc(N(C)C)cc2)sc2ccccc21,60
Cc1nc2cc(-c3cccc(F)c3)nn2c(C)c1CCC(=O)N1CCC2(CC1)OCCO2,77
CN(C)c1ccc(/C=C2/C(=N\O)C3CCN2CC3)cc1,-133*
NC(N)=N/N=C/c1ccc(N(c2ccccc2)c2ccccc2)cc1,138
O=C1NC(=O)N(Cc2ccccc2)C(=O)/C1=C/C=C/c1ccco1,-296*
CCN1CCN(c2nc3ccccc3s2)CC1,-131*
CCCCCn1c(=O)c(C(=O)Nc2ccccc2C)c(O)c2ccccc21,-83*
CCC(CC)NCc1c[nH]c2ccccc12,-62*
O=C(Nc1ccccc1)c1cccn(Cc2ccccc2)c1=O,-96*
COc1ccc(P2(=O)Nc3ccccc3N2)cc1,-139*
CC1(C)CN=C(NCc2ccccc2Cl)S1,-92*
CN1C(=O)C(=Cc2ccc(OCC(=O)Nc3ccccc3)cc2)C(=O)N(C)C1=O,-78*
